Among the data in PubChem BioAssay (NCATS) are Potency values, retold here.

Records with an inconclusive call do not appear. Where a call stands in place of a potency, no number is given. Activity calls are given as the source filed them. Calls follow the shape of the dose curve; as a rule, active = well fitted inhibition curve with a large enough effect; inconclusive = small, poorly fitted or top-dose-only effect; inactive = no such curve, though single readings can be large or run the other way.
Potency is read from the fitted curve at half-maximal effect.

The experiment concerns Zika virus NS2B-NS3 protease (unlinked). Briefly: Optimization of GU AMC qHTS for Zika virus inhibitors: Unlinked NS2B-NS3 protease assay (AID 1347151). Also: nearly all actives have a fitted effect of over 80% in size. As to conditions: recombinant ZIKV NS2B-NS3 protease, fluorogenic AMC substrate; series mostly up to 52.5 µM. From the text:
Avindra Nath, Ph.D., National Institute of Neurological Disorders and Stroke (NINDS), Bethesda, MD
Radhakrishnan Padmanabhan, Ph.D., Georgetown University (GU), Washington D.C.
Zika Virus causes congenital defects, including microcephaly and is associated with Guillain-Barre syndrome, eningoencephalitis and myelitis in infected adult. […] Using a target-based approach, we hope to establish a screening paradigm to uncover novel, cell-active NS2B-NS3 protease (Zika Virus) specific inhibitors from NCATS' collection of small molecules using qHTS.
Early Translation Branch (ETB)
National Center for Advancing Translational Sciences (NCATS), Rockville, MD
National Institute of Health (NIH), Bethesda, Maryland
Padmanabhan lab provided the NS2B hydrophilic domain and NS3 protease domain in a noncovalent complex used for the unlinked assay. Control compound aprotinin is obtained from Thermo Scientific (#78432; Waltham, Massachusetts). NS2B-NS3 AMC substrate (Bz-Nle-Lys-Arg-Arg-AMC; Nle-KRR-AMC) purchased from Bachem (#I-1995; Torrance, CA). Ac-VKTGKR-AMC purchased from Genscript or Bachem, Ac-FAAGKR-AMC purchased from Genscript, Ac-GLVKRR-AMC purchased from Genscript, Ac-LKKR-AMC purchased from Genscript.
GU AMC unlinked NS2B-NS3 protease qHTS protocol:
Briefly, 3 microL of Zika virus unlinked NS2B-NS3 protease (25 nM for linked final concentration), in assay buffer (10 mM Tris-HCl pH 8.0 with 0.01% Tween 20) was dispensed into a 1,536-well solid-bottom black plate (Greiner Bio One, Monroe, NC). Twenty-three nL of compounds (final concentration range 7.28 nM to 114 microM) or control Aprotinin (final concentration range 3.47 nM to 114 microM) were transferred via Wako Pin-tool (Wako Automation, Richmond, VA). […] Plates were then read immediately on a ViewLux High-throughput CCD imager (PerkinElmer, Waltham, MA) equipped with standard UV fluorescence optics (340(30) nm excitation, 450(20) nm emission) then incubated (room temperature, protected from light) for 15 minutes (~20% conversion). The change in fluorescence intensity over the 15-minute reaction period was normalized against no-inhibitor and no-enzyme controls and the resulting percent inhibition data were fitted to a 4-parameter Hill equation. Aprotinin was used as the intraplate control.
In general terms: In qHTS, concentration-response curves come from the screen itself.
Regarding `CS(=N)(=O)CC[C@H](N)C(=O)O` (stereo not given in full), the Potency entry is “inactive”.

Regarding `NC(N)=NOCCC(N)C(=O)O` (stereo not given), the Potency entry is “inactive”.

As for `CC[C@@H](C(N)=O)N1CCCC1=O`, the Potency result was “inactive”.

For `NCCc1c[nH]c2ccccc12`, the Potency result is “inactive”.

Consider `COc1cc(C(O)CN)ccc1O` (stereo not given), for which the Potency result was “inactive”.

Take `NC(=NCCC[C@H](N)C(=O)O)N[N+](=O)[O-]`: the Potency result is “inactive”.

In the case of `CCCN(CCC)[C@@H]1CCc2ccc(O)cc2C1`, the Potency entry is “inactive”.

Regarding `O=C1CCCN1CC#CCN1CCCC1`, the Potency result was “inactive”.

For the compound `C[C@@H]1O[C@H](C[N+](C)(C)C)C[C@H]1O`, the Potency result was “inactive”.

On to `Cc1nccc2c1[nH]c1ccccc12`, for which the Potency was 26.7 µM (active).

In the case of `O=C(O)Cc1cnc[nH]1`, the Potency entry is “inactive”.

`CC(C)NC(C)Cc1ccc(I)cc1` (stereo not given): the Potency entry was “inactive”.

`O=C(O)CC[N+](=O)[O-]`: the Potency result was “inactive”.

With `C[N+](C)(C)CC(=O)O`, the Potency entry was “inactive”.

As for `O=C(N[C@H]1CN2CCC1CC2)c1ccc(Cl)cc1`, the Potency result is “inactive”.

With `CCCCc1ccc(C(=O)O)nc1`, the Potency entry is “inactive”.

In the case of `c1ccc2sc(C3(N4CCCCC4)CCCCC3)cc2c1`, the Potency result was “inactive”.

For the compound `COc1ccc2c(c[n+](C)c3c4cc5c(cc4ccc23)OCO5)c1OC`, the Potency was 29.9 µM (active).

Consider `C[C@]12N[C@H](Cc3ccccc31)c1ccccc12`, for which the Potency entry was “inactive”.

For the compound `Clc1cnc(Oc2ccc(Oc3ncc(Cl)cc3Cl)cc2)c(Cl)c1`, the Potency entry was “inactive”.

Take `CN[C@@H]1C[C@@H](c2ccc(Cl)c(Cl)c2)c2ccccc21`: the Potency result is “inactive”.

Regarding `O=C(Cc1ccc(Cl)c(Cl)c1)N1CCCCC1CN1CCCC1` (stereo not given), the Potency result was “inactive”.

Consider `S=C(NC1CCCCC1)N1CCC(c2cnc[nH]2)CC1`, for which the Potency entry is “inactive”.

As for `O=C(O)[C@@H]1CCN1`, the Potency result is “inactive”.

With `C[C@@H](N)Cc1cnc[nH]1`, the Potency result was “inactive”.

Turning to `CC(Cc1ccc(O)cc1)NCC(O)c1cc(O)cc(O)c1` (stereo not given), the Potency entry was “inactive”.

Take `NCc1cc(=O)[nH]o1`: the Potency entry is “inactive”.

In the case of `CC(C)Oc1cccnc1N(C)C1CCN(Cc2ccccc2)CC1`, the Potency is 29.9 µM (active).

As for `Cn1cnc(CCN)c1`, the Potency result is “inactive”.

As to `CNCCc1ccc(O)c(O)c1`, the Potency entry is “inactive”.

On to `Oc1ccc2c3c1O[C@H]1c4[nH]c5c(c4C[C@@]4(O)[C@@H](C2)N(CC2CC2)CC[C@]314)C[C@@]1(O)[C@H]2Cc3ccc(O)c4c3[C@@]1(CCN2CC1CC1)[C@H]5O4`, for which the Potency result was “inactive”.

As to `C[N+]1(C)C2CCC1CC(OC(=O)C(CO)c1ccccc1)C2` (stereo not given), the Potency entry was “inactive”.

With `NC(CP(=O)(O)O)C(=O)O` (stereo not given), the Potency entry is “inactive”.

As for `NC(CCP(=O)(O)O)C(=O)O` (stereo not given), the Potency entry was “inactive”.

Take `CCCN1CCC[C@H](c2cccc(O)c2)C1`: the Potency result is “inactive”.

Turning to `C=CCN1CC[C@]23CCCCC2[C@H]1Cc1ccc(O)cc13` (stereo not given in full), the Potency result was “inactive”.

With `CC(=O)[C@H]1CCC2C3CC[C@H]4C[C@H](O)CC[C@]4(C)C3CC[C@@]21C` (stereo not given in full), the Potency result is “inactive”.

Regarding `NC1CC1c1ccccc1` (stereo not given), the Potency entry is “inactive”.

In the case of `CC(=O)NCCc1c[nH]c2ccccc12`, the Potency result is “inactive”.

Regarding `C#CCOC(=O)C1=CCCN(C)C1`, the Potency entry is “inactive”.
